Some test systems named below: T-47D breast; BT-549 breast; MDA-MB-435 melanoma; SW-620 colon; MCF7 breast; HCT-116 colon; HCC-2998 colon; KM12 colon.
What all share (experiment): NCI-60 one-dose screen, 48 h (100 = growth as untreated, 0 = no growth, -100 = all killed)
Common to all, as to settings: 10 µM

Each structure is given as a SMILES string. The panel holds about 83,000 compounds, 20% with a hit somewhere; the sample as a whole holds those more often.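 96-well plates, one dose, 48 hours. Percent growth reported; active if below 10.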 A number with no mark means an inactive call. Calls of active or inactive are those of the source.

The values that follow come from PubChem BioAssay (NCI).

Regarding `C[C@]12CC[C@@H]3c4ccc(OS(=O)(=O)O)cc4CC[C@H]3[C@@H]1CC[C@@H]2NS(=O)(=O)c1ccc(-c2ccccc2)cc1`, the growth in the experiment with T-47D breast was 49.8%; with BT-549 breast it was 53.9%; in the experiment on MDA-MB-435 melanoma, 69.4%; in the experiment on SW-620 colon it was 75.3%; with MCF7 breast, 30.2%; with HCT-116 colon, 36.2%. In addition, the growth in the experiment with HCC-2998 colon was 80.9%; in the experiment with KM12 colon, 60.5%.
Regarding `CCOC(=O)c1cc(C(=O)c2ccc(F)cc2F)n2ccccc12`, the growth in the experiment with T-47D breast was 76.3%; in the experiment on BT-549 breast it was 88.5%; in the experiment on MDA-MB-435 melanoma, 106%; with SW-620 colon, 94.5%; in the experiment with MCF7 breast, 94.1%; in the experiment on HCT-116 colon it was 92.5%. The growth with HCC-2998 colon was 101%; in the experiment with KM12 colon, 96.1%.
Turning to `O=C(CSc1nnc(-c2cccnc2SCc2ccccc2)o1)Nc1nc(Cl)cc(Cl)n1`, the growth was 98.5% with T-47D breast; 102% in the experiment on BT-549 breast; 105% in the experiment with MDA-MB-435 melanoma; 103% in the experiment with SW-620 colon; 92% in the experiment with MCF7 breast; 97.3% with HCT-116 colon. Moreover, the growth with HCC-2998 colon is 103%.
`c1ccc(/C(=N\Nc2ccc3ccccc3n2)c2ccccn2)cc1`: the growth is 16.5% in the experiment with T-47D breast; 12.3% with BT-549 breast; 23.4% in the experiment with MDA-MB-435 melanoma; 22.6% in the experiment on SW-620 colon; 12.2% with MCF7 breast; 9.03% (active) in the experiment with HCT-116 colon. Also, in the experiment on HCC-2998 colon, the growth was 45.5%.
Take `CC(=O)Nc1ccc2c(c1)C(=O)c1cccc(C(=O)O)c1-2`: the growth in the experiment with T-47D breast was 99.3%; in the experiment with BT-549 breast it was 117%; in the experiment on MDA-MB-435 melanoma, 102%; in the experiment on SW-620 colon, 99.8%; in the experiment with MCF7 breast it was 105%; with HCT-116 colon it was 105%. In addition, the growth in the experiment with HCC-2998 colon is 102%; in the experiment on KM12 colon, 120%.
On to `CCN(CCCNc1cc2c(c(N)c1S(=O)(=O)O)C(=O)c1ccccc1C2=O)c1ccccc1`, for which the growth was 93.1% with T-47D breast; 89.2% with BT-549 breast; 106% with MDA-MB-435 melanoma; 113% with SW-620 colon; 107% in the experiment on MCF7 breast; 90% in the experiment on HCT-116 colon. For the same compound, the growth with HCC-2998 colon is 108%; with KM12 colon, 107%.
As to `COc1ccc(-c2nn(-c3cccc(Cl)c3)cc2-c2cc(-c3cccs3)[nH]c(=S)n2)cc1`, the growth with T-47D breast was 41.6%; with BT-549 breast, 46.7%; in the experiment with MDA-MB-435 melanoma it was 33.5%; in the experiment on SW-620 colon, 61.4%; with MCF7 breast it was 34.1%; in the experiment on HCT-116 colon, 20.4%. Moreover, the growth is 37.4% in the experiment on HCC-2998 colon and 27.5% in the experiment with KM12 colon.
Consider `COc1cc(OC)c2c(=O)c(O)c(-c3ccccc3)oc2c1`, for which the growth was 92.1% in the experiment on T-47D breast; 85.6% in the experiment with BT-549 breast; 86.9% in the experiment on MDA-MB-435 melanoma; 77.7% in the experiment on SW-620 colon; 70.1% with MCF7 breast; 63.1% in the experiment on HCT-116 colon. The growth in the experiment on HCC-2998 colon is 83.9%; in the experiment with KM12 colon it was 78.7%.
Turning to `CN(C)CCC1(c2ccccc2)CCN(C)C1=O` (stereo unspecified), the growth was 104% with T-47D breast; 106% in the experiment on BT-549 breast; 105% in the experiment with MDA-MB-435 melanoma; 103% with SW-620 colon; 106% in the experiment with MCF7 breast; 110% with HCT-116 colon. Further, the growth is 108% with HCC-2998 colon and 103% with KM12 colon.
`O=C(COc1cccc(/C=C2\CSc3ccc(Cl)cc3C2=O)c1)c1ccc(Cl)cc1`: the growth was 45.2% in the experiment on T-47D breast; 20.2% in the experiment with BT-549 breast; 87.7% in the experiment on MDA-MB-435 melanoma; -71.6% (active) in the experiment on SW-620 colon; -35.1% (active) with MCF7 breast; 42% in the experiment on HCT-116 colon.
For `C[N+]1(CCCCC[N+]2(C)CCCC2)CCCC1`, the growth in the experiment on T-47D breast was 101%; in the experiment with BT-549 breast, 77.8%; in the experiment with MDA-MB-435 melanoma, 98.6%; in the experiment on SW-620 colon it was 98.3%; in the experiment on MCF7 breast, 95.2%; with HCT-116 colon, 107%. The growth in the experiment with HCC-2998 colon was 119%; with KM12 colon, 102%.
On to `COc1cc(/C=C2\CCCC3=C2NC(N)=NC3c2cc(OC)c(OC)c(OC)c2)cc(OC)c1OC` (stereo unspecified), for which the growth in the experiment on T-47D breast was 27.5%; in the experiment with BT-549 breast, -38.7% (active); with MDA-MB-435 melanoma, -17.9% (active); in the experiment with SW-620 colon it was -22.3% (active); with MCF7 breast, 43%; in the experiment with HCT-116 colon it was -81.6% (active). For the same compound, the figures for the growth in the experiment on HCC-2998 colon and in the experiment on KM12 colon were -35.2% (active) and -75.8% (active), respectively.
`O=C(CCl)Nc1ccc(Cc2ccc(NC(=O)CCl)cc2)cc1`: the growth in the experiment on T-47D breast was 14.7%; in the experiment on BT-549 breast, -23.5% (active); in the experiment with MDA-MB-435 melanoma, 0.989% (active); in the experiment on SW-620 colon, -21.8% (active); in the experiment with MCF7 breast, 1.46% (active); with HCT-116 colon, -56.8% (active). Also, the growth is -14.9% (active) with HCC-2998 colon and 0.445% (active) in the experiment with KM12 colon.
Turning to `O=S(=O)(Oc1ccc(-c2ccc3sccc3c2)cc1)c1ccccc1`, the growth with T-47D breast was 102%; in the experiment with BT-549 breast, 101%; in the experiment on MDA-MB-435 melanoma it was 97.5%; in the experiment with SW-620 colon, 100%; with MCF7 breast it was 77.5%; in the experiment with HCT-116 colon, 105%. The growth is 93.4% in the experiment with HCC-2998 colon and 110% in the experiment on KM12 colon.
Regarding `CC(=O)[C@H]1CC[C@]2(C)[C@@H]1CC[C@@H]1[C@@]3(C)CC(CCC#N)(CCC#N)C(=O)C(C)(C)[C@@H]3CC[C@]12C`, the growth was 91.2% with T-47D breast; 103% in the experiment with BT-549 breast; 92.4% in the experiment with MDA-MB-435 melanoma; 88.8% with SW-620 colon; 90.1% in the experiment with MCF7 breast; 96% with HCT-116 colon. Further, the growth in the experiment on HCC-2998 colon is 100%; in the experiment with KM12 colon it was 94.5%.
